Assay outcomes (PubChem)
Shown are actives, neighbours in structure and some others; about 27% of the full set was active somewhere.
Cav3 T inh: blocks human Cav3.2 T-type calcium channel | O95180 | Cav3.2-expressing cells, Fluo-4 calcium fluorescence FDSS; hits give low values | B-score at 10 µM | 100,000 compounds, 4% hits | AID 449739;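 active = single-dose well whose peak fluorescence ratio is a statistical outlier from its plate by either plate-standardised score or position-corrected B-score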
CYP2C19 activ: cytochrome P450 2C19 (human) activation; P33261; recombinant CYP2C19, luciferin-H EGE luminescence; hits give high values; 0 = fully inhibited enzyme, 1 = untreated enzyme; activation factor at 5 µM; 96,000 tested, under 10 active; AID 1025;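 active = activation factor of at least 2 at 5 µM in the primary screen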
CYP2C9 activ: activators of human CYP2C9 | P11712 | recombinant CYP2C9, luciferin-H conversion, luminescence; hits give high values; factor 1 = untreated enzyme, 0 = blocked | activation factor at 5 µM | 96,000 compounds, 1.4% hits | AID 1024;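 active = activation factor of 2 or more for CYP2C9 at a 5 µM dose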
Pyk2 oligo antag: blocks oligomerization of human Pyk2 in cells. Q293 cells, Pyk2 FERM NanoBiT luminescence; hits give low values. z-score (the deposit names both 25 µM and 10 µM). 99,000 compounds, 0.83% hits;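 active = Z-score of -3 or lower, scaled per plate to the spread of control and sample wells; inactive = z-score above -3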;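 note: negative z-score means lost luminescence so less FERM oligomerization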
CYP2C9 inhib: inhibitors of human CYP2C9 | inhibition, % at 5 µM | CYP2C9 Supersomes, luciferin-H conversion, luminescence | 96,000 compounds, 20% hits | P11712;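 active = blocking of liver enzyme CYP2C9 beyond about 50% at 5 µM, limit read from the data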
CYP2C19 inhib: human CYP2C19 inhibition; P33261; CYP2C19 Supersomes, luciferin-H EGE luminescence, 30 min; inhibition, % at 5 µM; 96,000 compounds, 21% hits;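 active = CYP2C19 inhibition above a set limit at 5 µM in the primary screen, cut at about 50% in these data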
Hits are given with their value; 0 = inactive; - = no result given.

SMILES	Cav3 T inh	CYP2C19 activ	CYP2C9 activ	Pyk2 oligo antag	CYP2C9 inhib	CYP2C19 inhib
CC1CCCN(c2nc3ccccc3nc2C(C#N)S(=O)(=O)c2cccs2)C1 (stereo not drawn)	-5.9	0	0	0	75	0
NCCCC[C@H]1CNC(=O)C(=O)N1CCc1cccc(F)c1	0	-	-	-	-	-
CCOC(=O)C(Sc1nnc(-c2ccncc2)o1)C(C)=O (stereo not drawn)	0	-	-	0	-	-
Cc1cc(C(=O)Nc2sc3c(c2C#N)CCC(C)C3)no1 (stereo not drawn)	0	0	0	0	76	0
CC(C)NC(C(=O)Nc1cc(Cl)cc(Cl)c1)c1ccccc1 (stereo not drawn)	-4.6	0	0	0	72	71
COc1ccc(N(CC(=O)Nc2ccc3c(c2)OCCO3)S(=O)(=O)c2cccnc2)cc1	0	0	0	-	0	0
Cc1ccc(S(=O)(=O)N(CC(=O)NCCC2=CCCCC2)Cc2ccccc2F)cc1	0	0	0	0	52	0
CC1CC(C)CN(C(=O)COC(=O)CNS(=O)(=O)/C=C/c2ccccc2)C1 (stereo not drawn)	0	0	0	0	0	0
CCCS(=O)(=O)N1CCCC(C(=O)N2CCC(Cc3ccccc3)CC2)C1 (stereo not drawn)	0	0	0	0	51	69
CCCCc1ccc(NC(=O)C2CCCO2)cc1 (stereo not drawn)	0	0	0	0	0	0
O=C(CSc1ncnc2nc[nH]c12)N1CCOCC1	0	0	0	0	0	0
Cc1nn(C(C)C(=O)N2CCN(c3ccccn3)CC2)c(=O)c2cc3occc3n12 (stereo not drawn)	0	0	0	0	0	0
Nc1nonc1-c1nc2ccccc2n1Cc1ccc(Cl)cc1	0	0	0	0	53	75
O=C(Nc1cccnc1)C1(c2ccc(Cl)cc2)CCCC1	0	0	0	0	0	80.6
Cn1cnnc1SCC(=O)N1CCC(Cc2ccccc2)CC1	0	0	0	0	0	77.1
Cc1ccc(N(C(=O)CCC(=O)Nc2cc(C)on2)C(C(=O)NC2CCCC2)c2ccncc2)cc1 (stereo not drawn)	0	0	0	0	69.4	64.0
COc1ccc(C(=O)/C=C/Nc2ccc(C)cn2)cc1OC	0	-	-	0	-	-
O=C(Cc1ccc(F)cc1)c1ccc(O)cc1O	0	0	0	0	0	53
CC(C)c1ccc(OCC(O)CN2CCN(c3ccccc3)CC2)cc1 (stereo not drawn)	0	0	0	0	0	0
O=C(Cn1nnc2ccccc21)NC1CCCCC1	0	0	0	0	0	55
COc1ccc(/C=N\NC(=O)COc2ccc(C(C)(C)C)cc2)cc1Cn1nc(C)cc1C	0	0	0	0	95	53
COc1cc2[nH]c(=O)n(CCCCCC(=O)N3CC=C(c4ccccc4)CC3)c(=O)c2cc1OC	0	0	0	0	60.6	82.8
COc1cccc(NC(=O)C23CCC(C)(C(=O)O2)C3(C)C)c1 (stereo not drawn)	0	0	0	0	0	0
O=C(NC(NCCCN1CCOCC1)(C(F)(F)F)C(F)(F)F)C1CCCCC1	0	0	0	0	0	0
c1ccc(-c2noc(CSc3nnc(Cc4cccs4)n3-c3ccccc3)n2)cc1	-4.65	-	-	0	-	-
SMILES	Cav3 T inh	CYP2C19 activ	CYP2C9 activ	Pyk2 oligo antag	CYP2C9 inhib	CYP2C19 inhib
O=[N+]([O-])c1ccc(Nc2ccc3ccccc3c2)nc1	0	0	0	0	0	0
COc1ccc(OC)c(C(=O)c2nc3c(n2O)CCCCC3)c1	0	0	0	0	51.1	0
CC12CC(NC(=O)N1c1cccc(C(=O)N3CCN(c4ccccc4F)CC3)c1)c1ccccc1O2 (stereo not drawn)	-4.59	0	0	0	79.2	0
CCCCOc1ccccc1N	0	0	0	0	0	0
c1ccc(CN2CCN(c3ncccn3)CC2)nc1	-	0	0	-	0	54
Cc1c(NS(=O)(=O)c2ccccc2)cc(Cl)c(O)c1C	0	0	2.5	0	0	99
S=C(Nc1cccc2ccccc12)N1CCN(c2ncccn2)CC1	0	0	0	0	0	58.3
Clc1cc(Cl)cc(C2=NC(Cc3ccccc3)CO2)c1 (stereo not drawn)	0	-	-	-	-	-
COc1ccccc1N1CCN(C(=O)C2C3C=CC4(CN(Cc5ccccc5Cl)C(=O)C24)O3)CC1 (stereo not drawn)	0	0	0	0	0	0
CC(=O)N(C)c1ccc(NC(=O)c2cnn(C)c2)cc1	0	0	0	0	0	0
O=c1oc2ccccc2c(Nc2cccc(O)c2)c1[N+](=O)[O-]	0	0	0	0	0	91
